Pf growth 48h = inhibits P. falciparum growth in the first generation, 48 h | Potency, µM (highest dose often 28.7 µM), inactives show at the highest dose activity change, negative = inhibition, usual class: inhibitors | AID 504832 | P. falciparum luciferase growth in erythrocytes, 48 h | 310,000 tested, 5.9% active; also: potency is read from the fitted curve at half-maximal effect
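Firefly luciferase activity from engineered P. falciparum reports growth; inhibitors lower the luminescent signal. Cultures contained 2% hematocrit erythrocytes at 0.1% final parasitemia.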
HCV inhibitor = inhibitors of hepatitis C virus infection | Huh7.5.1 HCVcc-Cre infection, luciferase reporter, 44 h | Potency, µM (doses to about 41.8 µM), for inactives: top-dose activity change, negative = inhibition, actives largely listed as inhibitors | 340,000 tested, 3.4% active | AID 651820; also: potency is read from the fitted curve at half-maximal effect
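Infectious HCV cell culture screen: compound-treated cells (1,000/well, pre-plated 4 h) are infected with HCVcc-Cre at roughly 0.5 moi and grown 44 h. Infection is quantified by luciferase signal after 15 min substrate incubation at room temperature.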
Pf growth 96h = P. falciparum growth inhibition at 96 hours; P. falciparum luciferase reporter growth, 96 h; 320,000 tested, 6.9% active; Potency, µM (doses to about 28.7 µM), inactives show at the top dose activity change, negative = inhibition, hits mostly inhibitors; AID 504834; also: potency is read from the fitted curve at half-maximal effect
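Infected RBCs, 2% Hct / 0.05% parasitemia final; luciferase-reporter P. falciparum; cpd 96 h, 37 C, 5% CO2; luciferase detection reagent; luminescence.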
HCMV antiviral = blocks human cytomegalovirus replication; HFF cells, HCMV-luciferase reporter, 72 h; hits give low values; activity change, negative = inhibition, % at 57.5 µM; 410,000 tested, 4.5% active; in the data active = activity change below about -60%; inconclusive = no clear call, values can overlap the other calls; inactive = above about -39%
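Steps: HFFs plated, 16 h 37C; compounds added; HCMV-luciferase added to MOI 1 PFU/cell; 72 h 37C; OneGlo reagent, 5 min room temperature; luminescence read, normalized to controls.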
Numbers without * were called inactive; ? = inconclusive; nt = not tested or not shown; [ ] = another dose, or the depositor's remark. This is a sample that favours compounds with a hit; in the whole collection about 13% have one here. Unless noted, calls follow the shape of the dose curve; as a rule, active = well fitted inhibition curve with a large enough effect; inconclusive = small, poorly fitted or top-dose-only effect, or another doubt; inactive = no such curve, though single readings can be large or run the other way. % is scaled to controls: 0 for no effect and ±100 for the full control effect.

SMILES | Pf growth 48h | HCV inhibitor | Pf growth 96h | HCMV antiviral
CCCNC(=O)C1(C)CCCN(C(=O)COc2ccc(Cl)cc2Cl)C1 (centres undefined) | nt | nt | nt | -100*
Cn1cncc1C#Cc1c(C=O)[nH]c2ccccc12 | 8.3µM* | -10% | 5.2µM* | 37
COc1ccc(CCN2C(=O)CSC2=Nc2ccc(C)cc2C)cc1OC | 2.6µM* | ? | ? | -9
Cc1cccc(-c2cc(NC(=O)COc3ccccc3F)n(-c3ccccc3)n2)c1 | nt | nt | nt | 54
Cc1ccc(Cl)cc1NC(=O)c1oc2ccc(S(=O)(=O)N3CCCCC3)cc2c1C | nt | nt | nt | 10
CC1CCC(NC(=O)N(CCCl)N=O)CC1 (centres undefined) | 5.4µM* | ? | 6.7µM* | 44
CCC1(C)Cc2c(sc3nc(SC)n(-c4ccc(C)cc4)c(=O)c23)CO1 (centres undefined) | nt | nt | nt | -3
Cc1cc(O)c(C(c2ccccc2Cl)N2CCN(c3ccccc3)CC2)c(=O)n1Cc1ccco1 (centres undefined) | nt | nt | nt | 17
O=C(NCC(c1ccco1)N1CCCCC1)c1ccc([N+](=O)[O-])s1 (centres undefined) | nt | 0.56µM* | nt | 9
O=C(Nc1ccc(S(=O)(=O)Nc2ccccc2)cc1)C1COc2ccccc2O1 (centres undefined) | ? | ? | 0.47µM* | ?
Cc1cccc(C)c1NC(=O)C1(C)CSCC(=O)N1Cc1cccs1 (centres undefined) | nt | nt | nt | -25
CCC(C)NC(=O)c1cc(C)no1 (centres undefined) | nt | -26% | 35% | -15
CC(C)(C)n1nc2c(c1NC(=O)c1ccc(Cl)c([N+](=O)[O-])c1)CS(=O)(=O)C2 | ? | 9% | ? | -28
c1ccc(CSCc2cn3ccsc3n2)cc1 | 64% | -3% | nt | 31
CSC[C@H](NC(=O)COc1cc2c(c3oc(=O)cc(C)c13)CCC(C)(C)O2)C(=O)O | 1% | 1% | -4% | 2
O=C(NC12CC3CC(CC(C3)C1)C2)c1ccc(-c2cccc(Cl)c2)o1 | 3% | ? | ? | -63*
CS(=O)(=O)NCC(c1ccco1)N1CCN(c2ccccc2)CC1 (centres undefined) | nt | nt | nt | 96
O=C(Nc1ccc(F)cc1)c1cc(S(=O)(=O)N2CCCCC2)cs1 | -13% | ? | ? | -84*
CC(C)Cn1c(CN(C)Cc2ccccc2)nc2c1c(=O)n(C)c(=O)n2C | -15% | ? | -28% | -35
CN1OC(C)(CC(=O)NCc2nccs2)N=C1c1cccc(Br)c1 (centres undefined) | nt | nt | nt | -11
CC(C)(C)n1nc2c(c1NC(=O)COc1ccc(Cl)cc1)CSC2 | ? | ? | 4.7µM* | nt
O=S(=O)(c1ccc(SCCOc2ccc(F)cc2)nc1)N1CCCC1 | ? | 16µM* | ? | ?
O=S(=O)(c1ccc(F)cc1)N1CCN(c2ncccn2)CC1 | 2.1µM* | 16% | 4% | -33
Cc1noc(C)c1COc1ccc(C(=O)OCC(=O)Nc2cccc(S(=O)(=O)N3CCOCC3)c2)cc1 | -29% | ? | 5.2µM* | 46
CCCCC(=O)Nc1ccc(C(=O)OCc2cc(=O)n3nc(C4CC4)sc3n2)cc1 | nt | nt | nt | -8
SMILES | Pf growth 48h | HCV inhibitor | Pf growth 96h | HCMV antiviral
COc1cc(OC)c(OC)cc1NC(=O)CC1COc2ccccc2O1 (centres undefined) | -20% | 7% | ? | 58
O=C(CN(Cc1ccc2c(c1)OCO2)C(=O)CNS(=O)(=O)c1ccccc1)NCc1ccco1 | 20% | -14% | 2.3µM* | -10
COC(=O)C1=C(C)N(CCc2cc(OC)c(OC)c(OC)c2)C(=O)N[C@H]1c1ccc(Br)cc1 | 13µM* | 0%[8.37 µM] | 10µM* | nt
COc1cccc(CNc2ncnc3ccc(-c4c(C)noc4C)cc23)c1 | 4.1µM* | nt | 5.9µM* | -34
C#CCOCCOCCOCCNc1nc(N2CCN(C(=O)[C@H](C)n3cc(CCCN=C(N)N)nn3)CC2)nc(N2CCN(C(=O)[C@H](CCCCN)n3cc(CCCC)nn3)CC2)n1 | ? | 2%[8.37 µM] | 12µM* | nt
O=C(NCc1ccc(F)cc1)c1ccc2oc(=O)n(Cc3ccccc3)c2c1 | nt | nt | nt | -10
Cc1ccc(OCCC(=O)N(Cc2ccccc2)c2c(N)n(Cc3ccccc3)c(=O)[nH]c2=O)cc1 | ? | 11µM* | -5% | -81*
CCCC(c1nnnn1Cc1ccco1)N1CCN(c2cc(Cl)ccc2C)CC1 (centres undefined) | 10µM* | -2% | 155% | -19
O=C(CSc1nc2ncc(Cl)cc2[nH]1)c1ccc2c(c1)OCO2 | ? | 2% | 36% | 7
CC(=O)c1ccc(S(=O)(=O)Nc2cccc(S(=O)(=O)NC3=NCCC3)c2)cc1 | 33% | -4% | -12% | -15
COc1ccc(NC2CCCN(C(=O)c3ccc4[nH]c(C)c(C)c4c3)C2)cc1 (centres undefined) | ? | 10% | 13µM* | 13
CCOC(=O)c1ccc(N2C(=O)c3n[nH]c(-c4cccs4)c3C2c2ccc(C(C)(C)C)cc2)cc1 (centres undefined) | nt | nt | nt | 26
CCCS(=O)(=O)c1ncc(Cl)c(C(=O)N(Cc2ccccc2)Cc2ccco2)n1 | nt | nt | nt | -98*
CCC(=O)Nc1nc(CC(=O)Nc2ccccc2OC)cs1 | -4% | 2% | -13% | 15
Cn1c(SCc2ccccc2Br)nc2ccccc2c1=O | 13% | 9% | ? | -26
COc1cccc(N2CCN(C3C(=O)c4ccccc4N3C(C)=O)CC2)c1 (centres undefined) | nt | nt | nt | 0
Cc1ccc(C(=O)NCCCn2ccnc2)cc1[N+](=O)[O-] | 54% | -8% | 100% | 18
Cc1ccccc1NC(=O)c1cccc(S(=O)(=O)N2CCCCC2)c1 | 2% | 0% | -17% | 1
COc1ccc(SC[C@H](Cc2ccccc2)N2CC[C@@H](C(C)(C)C)CCC2=O)cc1 | 12µM* | 8% | ? | 3
Cc1cc(C)c(S(=O)(=O)Nc2cccc(-c3cn4ccccc4n3)c2)c(C)c1 | nt | nt | nt | -87*
COc1ccc(Cc2nn3c(-c4ccccc4OC)nnc3s2)cc1 | 9.3µM* | 5% | ? | 58
NS(=O)(=O)c1ccc(CCNC(=O)CN2C(=O)COc3ccc(S(=O)(=O)N4CCCC4)cc32)cc1 | 33% | 1% | ? | -28
Cc1ccccc1-n1ncc2c(SCC(=O)N3c4ccccc4CC3C)ncnc21 (centres undefined) | ? | ? | ? | -67*
Cc1ccc(CNC(=O)CCCc2c[nH]c3ccccc23)cc1 | -2% | -13% | 0% | -14
Cc1cccc(C)c1NC(=O)C(c1cc2ccccc2o1)N1CCC(c2ccccc2)CC1 (centres undefined) | nt | nt | nt | -12
O=C(Nc1ccc(F)cc1)c1nc[nH]c1C(=O)Nc1ccc([N+](=O)[O-])cc1 | 5% | 6% | 235% | -61*
